Measured values as given in the supplement of paper PMC6555819.

What was measured:
Assay in all cases: PBM binding z-score (relative to random genomic background probes); higher = stronger binding; sequences stand for … in GC…GCGATTGACAGCGTAGAATGAAGG
[1] = test system: PPARg:RXRa DBDmut IVT, anti-RXR (DBD mutation: RXRa K156A/R161A, NR concentration 270 nM, RXRa partner concentration 90 nM)
Procedure, shortened: (§1)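 Regression normalization was applied to scanned fluorescence from custom Agilent 4×180K protein-binding microarrays. Before scanning, arrays were incubated 1 h with ligand-free nuclear receptor dimers, and binding was detected with antibodies against each partner (one per run). Binding z-scores use the random background probes as reference.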

[2] = test system: PPARg:RXRa IVT, anti-PPARg (NR concentration 270 nM, RXRa partner concentration 90 nM)
Procedure, shortened: as §1

[3] = test system: PPARg DBDmut:RXRa IVT, anti-PPARg (DBD mutation: PPARg1 K132A/R137A, NR concentration 270 nM, RXRa partner concentration 90 nM)
Procedure, shortened: as §1

[4] = test system: PPARg DBDmut IVT, anti-PPARg (DBD mutation: PPARg1 K132A/R137A, NR concentration 270 nM)
Procedure, shortened: as §1

[5] = test system: PPARg homodimer (NR concentration 180 nM)
Procedure, shortened: as §1

[6] = test system: PXR:RXRa (NR concentration 270 nM, RXRa partner concentration 90 nM)
Procedure, shortened: as §1

[7] = test system: PXR homodimer (NR concentration 270 nM)
Procedure, shortened: as §1

[8] = test system: RARa:RXR (NR concentration 270 nM, RXRa partner concentration 90 nM)
Procedure, shortened: as §1

[9] = test system: RARa homodimer (NR concentration 270 nM)
Procedure, shortened: as §1

[10] = test system: RARb:RXRa (NR concentration 270 nM, RXRa partner concentration 90 nM)
Procedure, shortened: as §1

[11] = test system: RARb homodimer (NR concentration 270 nM)
Procedure, shortened: as §1

[12] = test system: RARg:RXRa (NR concentration 270 nM, RXRa partner concentration 90 nM)
Procedure, shortened: as §1

[13] = test system: RARg homodimer (NR concentration 270 nM)
Procedure, shortened: as §1

[14] = test system: RXRa DBDmut IVT, anti-RXR (DBD mutation: RXRa K156A/R161A, NR concentration 90 nM)
Procedure, shortened: as §1

[15] = test system: RXRa homodimer (NR concentration 180 nM)
Procedure, shortened: as §1

[16] = test system: THRa:RXRa (NR concentration 90 nM, RXRa partner concentration 90 nM)
Procedure, shortened: as §1

[17] = test system: THRa homodimer (NR concentration 90 nM)
Procedure, shortened: as §1

[18] = test system: VDR homodimer (NR concentration 270 nM)
Procedure, shortened: as §1

| Sequence | PBM binding z-score [1] | PBM binding z-score [2] | PBM binding z-score [3] | PBM binding z-score [4] | PBM binding z-score [5] | PBM binding z-score [6] | PBM binding z-score [7] | PBM binding z-score [8] | PBM binding z-score [9] | PBM binding z-score [10] | PBM binding z-score [11] | PBM binding z-score [12] | PBM binding z-score [13] | PBM binding z-score [14] | PBM binding z-score [15] | PBM binding z-score [16] | PBM binding z-score [17] | PBM binding z-score [18] |
| --- | --- | --- | --- | --- | --- | --- | --- | --- | --- | --- | --- | --- | --- | --- | --- | --- | --- | --- |
| CCTTACGGGTCACTCCAGGTTATACCATCGGAGT | 2.28 | 3.61 | 0.661 | -0.4 | 1.69 | 5 | 0.455 | 3.74 | 0.133 | 3.68 | 2.89 | 4.32 | 4.44 | 1.3 | 4.29 | 4.98 | 0.681 | 1.45 |
| ACTTGCGGGTCAACGAGGTTATAGCACGCGTATA | 5.15 | 4.85 | 1.36 | 0.482 | 2.04 | 4.86 | 3.57 | 5.03 | 1.02 | 3.83 | 3.37 | 5.21 | 4.88 | 2.41 | 5.33 | 3.81 | 1.31 | 3.69 |
| CAACCTAGGTCAAGGTCAAAGTCGGTTTGTGCCA | 4.85 | 5.78 | -0.338 | 0.164 | 3.33 | 5.19 | 1.48 | 5.29 | 0.703 | 5.17 | 5.28 | 6.18 | 6.82 | 2.98 | 6 | 4.3 | 3.92 | 4.12 |
| GGAACGAGGGCATTCGAGTTGCTAGCATGGCGAT | 2.56 | 2.02 | -0.0761 | -0.825 | -0.911 | 2.3 | -0.0583 | 0.598 | -0.778 | 1.8 | 0.541 | 0.857 | 1.12 | 2.88 | 0.425 | 2.25 | -0.87 | 2.87 |
| CAAACTAGGTCACCGGTAGGTCAAAGTCCGCATG | 8.32 | 9.19 | 3.98 | 4.14 | 4.51 | 4.51 | 0.526 | 5.43 | 1.6 | 4.95 | 4.94 | 7.11 | 6.27 | 1.7 | 4.82 | 4.3 | 2.8 | 2.2 |
| CGTCCAAGGTCATAGGTCAGTGAAGAGATGACGG | 3.46 | 4.78 | 0.896 | -0.0935 | 3.35 | 5.48 | 1.01 | 6.98 | 1.13 | 5.36 | 4.84 | 6.97 | 6.86 | 3.61 | 8.18 | 4.31 | 2.65 | 3.51 |
| CAAACTAGGTCACGAAAGGTCACAGTCGAATGAC | 8.61 | 9.14 | 2.02 | 1.37 | 4.6 | 6.61 | 1.31 | 7.03 | 2.46 | 5.7 | 6.08 | 7.72 | 8.69 | 2.05 | 7.64 | 5.11 | 3.05 | 2.77 |
